Measured values from ChEMBL document CHEMBL1157539, “Thousands of chemical starting points for antimalarial lead identification” (Nature, 2010).
In all, about 13,000 compounds were measured (“IFI”: median about 4, highest 2% from about 17 on). The list comes from a sample in which the highest values are over-represented; it also holds similar structures and randomly drawn compounds.

Assay: GSK_TCMDC: Inhibition Frequency Index (IFI). The number of non-kinase HTS assays where a compound showed > 50 % inhibition, expressed as a percentage of the number of such assays in which the compound was tested
Format: functional

| Structure (SMILES) | IFI |
| --- | --- |
| CCOc1ccc2c(=NN=Cc3ccccc3OC)cc(C)[nH]c2c1 | 3.62% |
| COc1ccccc1CNc1ccnc(NCCc2cccc(C(F)(F)F)c2)n1 | 16% |
| Cc1cccc2nc(-c3ccc(-c4ccc(CNCc5ccc(CN)cc5)cc4)s3)[nH]c12 | 11.9% |
| N#Cc1ccc(CNCCCCCCNCc2ccc(C#N)c3ccccc23)c2ccccc12 | 7.04% |
| CC(Cc1ccc(CN2CCN(Cc3ccccc3)CC2)cc1)NCC(O)c1cccc(C(F)(F)F)c1 (stereo not drawn) | 9.15% |
| COc1ccc2nccc([C@@H](O)CN3CCC(NCc4ccc5nc[nH]c(=O)c5c4)CC3)c2c1 | 0% |
| N=C(N)c1ccc2[nH]c(SCc3ccccc3)nc2c1 | 0.94% |
| CCCN1CCN(c2cc(S(=O)(=O)Nc3ccc(C(=O)NCc4cccc(C(F)(F)F)c4)cc3)ccc2OC)CC1 | 24.1% |
| CC(C)COc1ccc(Cl)cc1Cc1ccc(-c2nc3ccc(F)cc3[nH]2)o1 | 15.5% |
| CC(=O)Nc1ccc(C(=O)Nc2cccc(-c3cccc(-c4nc5cc(C(F)(F)F)ccc5[nH]4)c3)c2)cn1 | 3.7% |
| C=CCOC(=O)N1CCC(CNCc2ccc(-c3ccc(-c4nc5ccccc5[nH]4)s3)cc2)C1 (stereo not drawn) | 11% |
| COc1cc(NCCCNC(=O)c2ccc(Cl)c(Cl)c2)nc2ccccc12 | 12.5% |
| CC(=O)Nc1cc(C(=O)Nc2cccc(-c3cccc(-c4nc5cccc(C)c5[nH]4)c3)c2)ccc1C | 5.88% |
| O=C(NC(Nc1ccc([N+](=O)[O-])cc1)C(Cl)(Cl)Cl)c1cccc(Cl)c1 (stereo not drawn) | 13.9% |
| CC(CCON1C(N)=NC(N)=NC1(C)C)c1ccc(Cl)c(Cl)c1 (stereo not drawn) | 7.09% |
| COC(=O)c1cccc(CNCc2ccc(-c3ccc(-c4nc5cccc(C)c5[nH]4)s3)cc2)c1 | 7.55% |
| Nc1nccc2ccc(-c3ccc(OCc4ccccc4)cc3)cc12 | 19.1% |
| CCOC(=O)c1cc(C(=O)NCCCCN2CCC(c3cn(C)c4ccccc34)CC2)ccc1-c1ccc(C(F)(F)F)cc1 | 5.31% |
| CS(=O)(=O)CCNCc1nc(-c2ccc3c(Nc4ccc(Cl)cc4F)ccnc3c2)cs1 | 7.69% |
| Cc1cc(-c2cccc(CNCc3ccc(F)cc3)c2)ccc1S(=O)(=O)NCCN1CCCC1 | 12.9% |
| COc1cc2nc(NCc3nc4ccccc4[nH]3)nc(N)c2cc1OC | 0% |
| CCCCCCN(CCCCCC)CC(O)c1c(OC)ccc2ccccc12 (stereo not drawn) | 5.93% |
| Cc1cc(C)c2ncc(C(=O)O)c(O)c2c1 | 1.46% |
| CN1CCC(NCc2cccc(-c3nn(C)c4nc(NC5CCCC5)ncc34)c2)CC1 | 9.09% |

| Structure (SMILES) | IFI |
| --- | --- |
| OCC1CCN(Cc2ccc(-c3ccc(-c4nc5cc(F)ccc5[nH]4)cc3)cc2)CC1 | 2.94% |
| COc1ccc(Cc2nc(/N=C(\N)Nc3ccccc3)ccc2OC)cc1 | 22.6% |
| COc1ccccc1C1CCN(C2CCC(NC(=O)/C=C/c3cc(F)cc(C(F)(F)F)c3)CC2)CC1 (stereo not drawn) | 11.5% |
| O=[N+]([O-])c1cnc(Nc2ccccc2O)nc1Nc1ccccc1O | 19.2% |
| CN1CCN(CCCN(Cc2cccc(-c3cccc(CNCc4ccc5c(c4)OCO5)c3)c2)C(=O)CCC2CCCC2)CC1 | 10.9% |
| Cc1ccc2[nH]c(-c3cc(-c4ccc(CO)cc4)cnc3N)nc2c1 | 5.51% |
| CC(C)NCc1ccc(OCc2cccc(COc3ccc(CNC(C)C)cc3I)c2)c(I)c1 | 17.6% |
| COc1cc2c(cc1CCNCCCCNCCc1cc3c(cc1OC)CCCC3)CCCC2 | 15.8% |
| CCn1c(-c2nonc2N)nc2c(-c3cccc(NC(=O)Nc4ccc5c(c4)CCC5)c3)ncc(OCCCN)c21 | 14.8% |
| O=C(NC1CCN(CC2(c3ccccc3F)CCCC2)CC1)c1cc[nH]n1 | 0% |
| Cc1nnc2sc(-c3cccc(NC(=O)c4ccc(N5CCCCC5)c([N+](=O)[O-])c4)c3)nn12 | 1.47% |
| CN1CCCC(CN2CCN(Cc3cccc(-c4ccc(-c5nc6ccccc6[nH]5)s4)c3)CC2)C1 (stereo not drawn) | 5.63% |
| CCNc1cc(C)nc(Nc2ccc(NC(=O)c3ccccc3Cl)cc2)n1 | 11.3% |
| C#CCOc1ccc2ccccc2c1CNCCCCCCNCc1c(OCC#C)ccc2ccccc12 | 14.1% |
| C[C@H](Cc1ccc(CCc2ccc(C[C@@H](C)NC[C@H](O)c3cccc(Cl)c3)cc2)cc1)NC[C@H](O)c1cccc(Cl)c1 | 21.6% |
| CCn1c(-c2nonc2N)nc2c(-c3cccc(NC(=O)Nc4cccc(C(F)(F)F)c4)c3)ncc(OCCCN)c21 | 14.6% |
| Cc1cc(SC(C)(C)C)cc2c(Cl)c(C(N)=O)cnc12 | 32.5% |
| CS(=O)(=O)c1ccc2c(c1)CCN(CCC1CCC(NC(=O)C(=Cc3ccc(Cl)cc3Cl)c3ccc(-c4ccccc4)cc3)CC1)CC2 (stereo not drawn) | 5.48% |
| CCCCN(CCCC)CCCN(CCCN(CCCC)CCCC)c1cc(C)nc(Nc2ccc3cc(Br)ccc3c2)n1 | 15.2% |
| O=c1c2ccc(F)cc2sn1-c1ccc(Cl)cc1 | 23.9% |
| CC(C)COc1ccc(Cl)cc1Cc1ccc(-c2nc3ccc(Cl)cc3[nH]2)o1 | 19.1% |
| COc1cc(NCC(O)CNc2cc(OC)c3ccccc3n2)nc2ccccc12 | 8.51% |
| NC1CCCN(Cc2cccc(-c3ccc(-c4nc5cc(C(F)(F)F)ccc5[nH]4)cc3)c2)C1 (stereo not drawn) | 5.63% |
| Fc1ccc2[nH]c3c(NCCN4CCCCC4)ncnc3c2c1 | 1.4% |

| Structure (SMILES) | IFI |
| --- | --- |
| O=C(NCCCCN1CCC(c2ccc3c(c2OCCCO)CCCC3)CC1)c1ccc(-c2ccc(C(F)(F)F)cc2)c(CO)c1 | 10.1% |
| Cc1nc2nc(N)nc(N)c2c(C)c1Cc1ccc([N+](=O)[O-])cc1 | 1.6% |
| O=C(Nc1ccc(Cl)c(C(F)(F)F)c1)NC1CCN(CCCCCNC(=O)C2CC2c2ccc(Cl)c(Cl)c2)CC1 (stereo not drawn) | 17.1% |
| COc1ccc2c(c1CNCCCCCCNCc1c(OC)ccc3c1CCCC3)CCCC2 | 11.9% |
| CCNc1cc(C)nc(Nc2ccccc2)n1 | 2.94% |
| Cn1c(Nc2cc(C(C)(C)C)on2)nc2cc(Nc3ccnc(Nc4ccc(CS(C)(=O)=O)cc4)n3)ccc21 | 0.95% |
| C=CCOC(=O)N1CCC(CNCc2cccc(-c3ccc(-c4nc5ccccc5[nH]4)s3)c2)C1 (stereo not drawn) | 6.73% |
| CN(C)CCNCc1cccc(-c2ccc3c(Nc4cc(O)c(Cl)cc4F)ccnc3c2)c1 | 3.68% |
| C=CCc1ccc(C[C@H](NC(=O)OC(C)(C)C)C(=O)OC)cc1 | 18.9% |
| Cc1c(N=O)cc(C(C)(C)C)c(O)c1C(=O)Nc1ccc([N+](=O)[O-])cc1Cl | 25.2% |
| CC(C)C[C@H](NC(=O)c1cc2ccccc2s1)C(=O)N[C@H]1CCN(Cc2ccc(OC3CCN(C)C3)c(Cl)c2)C1 (stereo partly drawn) | 6.67% |
| O=C1CCCN1CCCNCc1ccc(-c2ccc(-c3nc4cc(C(F)(F)F)ccc4[nH]3)s2)cc1 | 6.67% |
| NC(=O)CCC(NC(=O)CNC(=O)Nc1cccc(C(F)(F)F)c1)C(=O)O (stereo not drawn) | 19.9% |
| Cc1cccc(N2CCN(C3CCC(NC(=O)c4cc5ccccc5[nH]4)CC3)CC2)c1C (stereo not drawn) | 22.9% |
| Oc1ccc(CCNc2nc(N/N=C/c3ccc(Cl)cc3)nc(N3CCNCC3)n2)cc1 | 0.75% |
| COc1ccc(/N=C(\N)Nc2ccccc2)nc1Cc1ccccc1 | 30.2% |
| COc1ccc(CCN(C)CCCN2CCC(NC(=O)c3cccc4c(=O)c5ccccc5[nH]c34)CC2)cc1OC | 5.76% |
| CC(=O)c1ccc2nc[nH]c(=O)c2c1 | 26.1% |
| CN(C)CC(O)COc1ccc(Nc2ncc([N+](=O)[O-])c(Nc3ccccc3O)n2)cc1 (stereo not drawn) | 6.21% |
| COc1ccc2[nH]ccc(=NN=Cc3ccc(Cl)cc3)c2c1 | 0.74% |
| NCC(NC(=O)c1ccc(-c2c[nH]c3ncccc23)s1)c1ccccc1 (stereo not drawn) | 16.1% |
| O=C(NCCc1cccc(Cl)c1Cl)c1cnc(N2CCN(c3ccncc3)CC2)c(Cl)c1 | 20% |
| c1ccc2c(NCCCCCCCCNc3ccnc4ccccc34)ccnc2c1 | 8.27% |
| CCN(CC)CCN(Cc1ccc(-c2ccc(C(F)(F)F)cc2)cc1)C(=O)Cn1c(CCc2cccc(F)c2F)cc(=O)cc1-c1ccccc1 | 11.3% |

| Structure (SMILES) | IFI |
| --- | --- |
| CC(C)CCCC(C)(C)NC[C@@H](O)[C@H](Cc1ccccc1)NC(=O)c1cccc(OCC2CC2)c1 | 18.6% |
| COc1ccc(-c2csc(C(=O)NC3CCC(N4CCC(c5ccccc5C)CC4)CC3)c2)cc1 (stereo not drawn) | 14% |
| O=S(=O)(Nc1cc2c(cc1OCCCN1CCCCC1)CCNCC2)c1ccc(-c2ccc(Cl)cc2)cc1 | 11.9% |
| CCCCCCCNc1cc(C)nc2ccc(OC)cc12 | 7.3% |
| Cc1cccc2nc(-c3cccc(-c4cccc(NC(=O)COc5ccccc5C(N)=O)c4)c3)[nH]c12 | 6.09% |
| COc1ccc(NCCCNc2ccnc3ccccc23)cc1 | 17.5% |
| N=C(Nc1ccccc1)Nc1cccc(Cc2ccc([N+](=O)[O-])cc2)n1 | 19.9% |
| CN(C)C(CNC(=O)c1cc(-c2ccncc2)c(-c2ccc(NC(=O)Nc3cccc(Cl)c3)cc2)o1)c1ccccc1 (stereo not drawn) | 8.11% |
| C[C@H](Cc1ccc(OCCCOc2ccc(C[C@@H](C)NC[C@H](O)c3cccc(Cl)c3)cc2)cc1)NC[C@H](O)c1cccc(Cl)c1 | 13.1% |
| N=C1N=C(N)NCN1OCc1ccc(Cl)c(Cl)c1 | 0.72% |
| c1ccc2c(CNCCCN3CCN(CCCNCc4c5ccccc5cc5ccccc45)CC3)c3ccccc3cc2c1 | 15.3% |
| N=C(N)NN=Cc1ccccc1OCc1ccccc1Cl | 6.72% |
| COc1cccc(-c2cccc(-c3ccc(NC(=O)c4ccc([N+](=O)[O-])o4)cc3)n2)c1 | 9.52% |
| COc1c(C2CCN(CCCCNC(=O)c3ccc(-c4ccc(Cl)cc4)c(O)c3)CC2)ccc2c1CCCC2 | 9.09% |
| O=C(/C=C/C=C/c1ccc(Cl)c(Cl)c1)NCCCCCN1CCCC2CCCCC21 (stereo not drawn) | 5.19% |
| Nc1nccc2ccc(-c3ccncc3)cc12 | 3% |
| O=C(N[C@@H](Cc1ccccc1)[C@H](O)CNCCC(F)(F)F)c1cccc(CCC2CC2)c1 | 6.1% |
| O=C(Nc1ccccc1)N(Cc1cccc(-c2cccc(CNCCc3ccccc3)c2)c1)C1CCN(Cc2ccccc2)CC1 | 12.3% |
| CNc1ccc(CNCc2cccc(-c3ccc(-c4nc5cc(C(F)(F)F)ccc5[nH]4)cc3)c2)cc1 | 18.8% |
| CCCCN(CCCC)/C(=N/c1cccc(Cl)c1Cl)Nc1ccc(C#N)cc1O | 7.14% |
| Fc1ccc(C=NNc2nc3ccccc3[nH]2)cc1 | 1.42% |
